Results reported in PubChem BioAssay (NCATS).
Records with an inconclusive call do not appear. A call without a number means that no potency is given here. The source made the active and inactive calls. The call rests on the fitted dose curve; in most records, active means well fitted curve in the direction sought with a large enough effect; inconclusive means small, poorly fitted or top-dose-only effect, or another doubt; inactive means no such curve, though single readings can be large; an effect the other way counts as inactive or inconclusive.

What was measured:
[1] = qHTS of pediatric cancer cell lines to identify multiple opportunities for drug repurposing: Primary screen for NB-EBc1 cells (AID 1347095); further: potency means the concentration at half of the fitted maximal effect
In short: (§1)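 Luminescence from CellTiter-Glo served as readout of metabolically active cells after 48 h compound exposure. Titrations: MIPE 11-point, from 0.78 nM; NPC 8-point, from 0.59 nM (final). Concentration-response curves came straight from the primary screen.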

[2] = qHTS of pediatric cancer cell lines to identify multiple opportunities for drug repurposing: Primary screen for U-2 OS cells (AID 1347096); further: nearly all actives have a fitted effect of over 50% in size
In short: (§2)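 Cells (500-1,000/well) rested 5 h, then received compounds for 48 h; metabolically active cells were measured by CellTiter-Glo luminescence. Final concentrations spanned up to 46 µM (MIPE, 11-point) or 0.59 nM-46 µM (NPC, 8-point) in primary screens, 11-point in follow-ups.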

[3] = qHTS of pediatric cancer cell lines to identify multiple opportunities for drug repurposing: Primary screen for SK-N-SH cells (AID 1347098); further: nearly all actives have a fitted effect of over 65% in size; further: potency means the concentration at half of the fitted maximal effect
In short: as §2

[4] = qHTS of pediatric cancer cell lines to identify multiple opportunities for drug repurposing: Primary screen for NB1643 cells (AID 1347099); further: nearly all actives have a fitted effect of over 50% in size; further: potency means the concentration at half of the fitted maximal effect
In short: as §1

[5] = qHTS of pediatric cancer cell lines to identify multiple opportunities for drug repurposing: Primary screen for LAN-5 cells (AID 1347100); further: potency means the concentration at half of the fitted maximal effect
In short: as §2

[6] = qHTS of pediatric cancer cell lines to identify multiple opportunities for drug repurposing: Primary screen for BT-12 cells (AID 1347101); further: nearly all actives have a fitted effect of over 25% in size; further: potency means the concentration at half of the fitted maximal effect
In short: as §2

[7] = qHTS of pediatric cancer cell lines to identify multiple opportunities for drug repurposing: Primary screen for OHS-50 cells (AID 1347103); further: nearly all actives have a fitted effect of over 40% in size; further: potency means the concentration at half of the fitted maximal effect
In short: as §2

[8] = qHTS of pediatric cancer cell lines to identify multiple opportunities for drug repurposing: Primary screen for RD cells (AID 1347104); further: nearly all actives have a fitted effect of over 55% in size; further: potency means the concentration at half of the fitted maximal effect
In short: as §1

[9] = qHTS of pediatric cancer cell lines to identify multiple opportunities for drug repurposing: Primary screen for MG 63 (6-TG R) cells (AID 1347105); further: nearly all actives have a fitted effect of over 50% in size
In short: as §1

[10] = qHTS of pediatric cancer cell lines to identify multiple opportunities for drug repurposing: Primary screen for control Hh wild type fibroblast cells (AID 1347106);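 further: series mostly up to about 46 µM; a drop in luminescence marks cytotoxicity and a rise apparent proliferation; nearly all actives have a fitted effect of over 55% in size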
In short: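 Viability after 48 h compound treatment at 37C, 500-1,000 cells/well, read as ATP luminescence with CellTiter-Glo. Primary screens used 11-point (MIPE, 0.78 nM-46 µM) or 8-point (NPC, 0.59 nM-46 µM) final concentrations; follow-up screens used 11-point dilutions.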

[11] = qHTS of pediatric cancer cell lines to identify multiple opportunities for drug repurposing: Primary screen for Rh30 cells (AID 1347107); further: nearly all actives have a fitted effect of over 75% in size; further: potency means the concentration at half of the fitted maximal effect
In short: as §2

[12] = qHTS of pediatric cancer cell lines to identify multiple opportunities for drug repurposing: Primary screen for Rh41 cells (AID 1347108); further: nearly all actives have a fitted effect of over 70% in size; further: potency means the concentration at half of the fitted maximal effect
In short: as §1

[13] = qHTS of pediatric cancer cell lines to identify multiple opportunities for drug repurposing: Primary screen for Rh18 cells (AID 1347102); further: nearly all actives have a fitted effect of over 65% in size; further: potency means the concentration at half of the fitted maximal effect
In short: as §2

[14] = qHTS of pediatric cancer cell lines to identify multiple opportunities for drug repurposing: Confirmatory screen for NB1643 cells (AID 1347109); further: nearly all actives have a fitted effect of over 45% in size; further: potency means the concentration at half of the fitted maximal effect
In short: as §2

[15] = qHTS of pediatric cancer cell lines to identify multiple opportunities for drug repurposing: Confirmatory screen for A673 cells (AID 1347110);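 further: cells exposed to compound for 48 h before the viability read; nearly all actives have a fitted effect of over 65% in size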; further: potency means the concentration at half of the fitted maximal effect
In short: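 Forty-eight-hour viability assay. Follow-up compounds ran at 11-point dilutions; positive control bortezomib at 2.3 uM final, neutral control DMSO.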

[16] = qHTS of pediatric cancer cell lines to identify multiple opportunities for drug repurposing: Confirmatory screen for SK-N-MC cells (AID 1347111);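 further: cells exposed to compound for 48 h before the readout; nearly all actives have a fitted effect of over 70% in size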; further: potency means the concentration at half of the fitted maximal effect
In short: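 Seed 500-1,000 cells/well; rest 5 h at 37 degrees C. Pin-transfer compounds, 11-point titration. Incubate 48 h. Add CellTiter-Glo, 15 min RT, read luminescence.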

[17] = qHTS of pediatric cancer cell lines to identify multiple opportunities for drug repurposing: Confirmatory screen for NB-EBc1 cells (AID 1347115);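 further: cells exposed to compound for 48 h before the viability read; nearly all actives have a fitted effect of over 45% in size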; further: potency means the concentration at half of the fitted maximal effect
In short: as §2

[18] = qHTS of pediatric cancer cell lines to identify multiple opportunities for drug repurposing: Primary screen for Saos-2 cells (AID 1347097); further: nearly all actives have a fitted effect of over 40% in size; further: potency means the concentration at half of the fitted maximal effect
In short: as §1

[19] = qHTS of pediatric cancer cell lines to identify multiple opportunities for drug repurposing: Confirmatory screen for LAN-5 cells (AID 1347113); further: nearly all actives have a fitted effect of over 65% in size
In short: as §2

[20] = qHTS of pediatric cancer cell lines to identify multiple opportunities for drug repurposing: Confirmatory screen for DAOY cells (AID 1347114); further: nearly all actives have a fitted effect of over 65% in size; further: potency means the concentration at half of the fitted maximal effect
In short: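 Viability measured as metabolically active cells via CellTiter-Glo luminescence following 48 hours of compound exposure, 11-point dilutions in confirmatory testing. 500-1,000 cells/well plated 5 hours before dosing; controls were DMSO and 2.3 µM bortezomib.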

SMILES	Potency [1]	Potency [2]	Potency [3]	Potency [4]	Potency [5]	Potency [6]	Potency [7]	Potency [8]	Potency [9]	Potency [10]	Potency [11]	Potency [12]	Potency [13]	Potency [14]	Potency [15]	Potency [16]	Potency [17]	Potency [18]	Potency [19]	Potency [20]
CN1CCN(N)CC1	inactive	inactive	inactive	inactive	inactive	inactive	inactive	inactive	inactive	inactive	inactive	inactive								
CC(C)(C)CC(=O)OCC(=O)[C@@]1(O)CC[C@H]2[C@@H]3CCC4=CC(=O)C=C[C@]4(C)[C@H]3[C@@H](O)C[C@@]21C	inactive	inactive	inactive	inactive	inactive	inactive		inactive	inactive	inactive	inactive	inactive	inactive	inactive	2.33 µM (active)	inactive	inactive			
CCOC(=O)CN1CCCC1=O	inactive	inactive	inactive	inactive	inactive	inactive	inactive	inactive	inactive	inactive	inactive	inactive	inactive							
O=C(c1ccco1)N1CCNCC1	inactive	inactive	inactive	inactive		inactive	inactive	inactive	inactive	inactive	inactive	inactive	inactive							
CN1CCC(N(Cc2cccs2)c2ccccc2)CC1	inactive	inactive				21.9 µM (active)			inactive	inactive	inactive							21.1 µM (active)		
CC(=O)N(CC(=O)N(C)C)c1ccccc1	inactive	inactive	inactive	inactive				inactive	inactive	inactive	inactive	inactive	inactive							
CC(C)(C)c1cc(C=O)cc(C(C)(C)C)c1O	inactive	inactive	inactive	inactive	inactive	inactive	inactive	inactive	inactive	inactive	inactive	inactive	inactive							
C[N+]1(C)CCC(OC(=O)C(O)(c2ccccc2)C2CCCC2)C1 (stereo not drawn)	inactive	inactive		inactive			inactive	inactive	inactive	inactive	inactive	inactive	inactive					inactive		
CCC1(c2cnc[nH]2)Cc2ccccc2C1	inactive	inactive	inactive	inactive	inactive	inactive		inactive	inactive	inactive	inactive	inactive	inactive		inactive	3.29 µM (active)	20.8 µM (active)		inactive	
CO[C@@]1(NC(=O)CSC[C@@H](N)C(=O)O)C(=O)N2C(C(=O)O)=C(CSc3nnnn3C)CS[C@@H]21	inactive	inactive	inactive		inactive	inactive	inactive	inactive	inactive	inactive	inactive	inactive	inactive							
CCOC(=O)c1ccc(OCCN2C[C@H](O)[C@@H](O)[C@H](O)[C@H]2CO)cc1	inactive	inactive	inactive	inactive	inactive	inactive		inactive	inactive	inactive	inactive	inactive								
COC(=O)c1ccc(NC(C)=O)cc1OC	inactive	inactive	inactive	inactive	inactive	inactive		inactive	inactive		inactive	inactive	inactive							
C[C@H](N)C(=O)N[C@@H](C)C(=O)NC1[C@H]2CN(c3nc4c(cc3F)c(=O)c(C(=O)O)cn4-c3ccc(F)cc3F)C[C@@H]12 (stereo partly drawn)	inactive	inactive						inactive		inactive	inactive	inactive						inactive		
C[C@@]12CCC[C@H]1[C@@H]1CC[C@H]3C[C@@H](O)CC[C@]3(C)[C@H]1CC2	inactive	inactive	inactive	inactive	inactive			inactive		inactive	inactive	inactive	inactive							
CCCC(=O)O[C@]1(C(=O)CC)CC[C@H]2[C@@H]3CCC4=CC(=O)CC[C@]4(C)[C@H]3[C@@H](O)C[C@@]21C	inactive	inactive	inactive	inactive	inactive	inactive		inactive			inactive		inactive							
CCOc1ccccc1OCC1CNCCO1 (stereo not drawn)	inactive	inactive	inactive	inactive		inactive	inactive	inactive	inactive	inactive	inactive	inactive	inactive							
C/C(=C(/OCCOc1ccc(Cl)cc1)c1ccc(Cl)cc1Cl)n1ccnc1	inactive	inactive							inactive	inactive	inactive		inactive					inactive		
COc1ccc(OC(=O)N(CC(=O)O)Cc2ccc(OCCc3nc(-c4ccccc4)oc3C)cc2)cc1	inactive	inactive	inactive	inactive	inactive	inactive	inactive	inactive	inactive	inactive	inactive	inactive	inactive							
Nc1ccc(O)cc1	inactive	inactive	inactive		15 µM (active)	inactive	inactive	inactive	inactive	inactive	inactive	inactive	inactive							

SMILES	Potency [1]	Potency [2]	Potency [3]	Potency [4]	Potency [5]	Potency [6]	Potency [7]	Potency [8]	Potency [9]	Potency [10]	Potency [11]	Potency [12]	Potency [13]	Potency [14]	Potency [15]	Potency [16]	Potency [17]	Potency [18]	Potency [19]	Potency [20]
C[C@]12CCC(=O)C=C1CC[C@@H]1[C@@H]2[C@@H](O)C[C@@]2(C)[C@H]1CC[C@]2(O)C(=O)COC(=O)CCC(=O)O	inactive	inactive			inactive	inactive	inactive	inactive	inactive	inactive		inactive	inactive	inactive	inactive	18.5 µM (active)		inactive	inactive	inactive
Nc1ncnc2nc[nH]c12	inactive	inactive	inactive	inactive	inactive	inactive	inactive	inactive	inactive	inactive	inactive	inactive	inactive							
COCCc1ccccn1	inactive	inactive	inactive	inactive	inactive	inactive	inactive	inactive	inactive	inactive	inactive	inactive	inactive							
N[C@@H](Cc1cc(I)c(O)c(I)c1)C(=O)O	inactive	inactive	inactive	inactive	inactive	inactive	inactive	inactive	inactive	inactive	inactive	inactive	inactive							
CC(COc1ccccc1)NN (stereo not drawn)	inactive	inactive	inactive	inactive	inactive	inactive	inactive	inactive	inactive	inactive	inactive	inactive	inactive							
CN1C(=O)CC(C)(c2ccccc2)C1=O (stereo not drawn)	inactive	inactive	inactive	inactive			inactive	inactive	inactive	inactive		inactive	inactive							
CC(C)=CCC/C(C)=C/CC/C(C)=C/CCC(=O)OC/C=C(\C)CCC=C(C)C	inactive	inactive			inactive		inactive	inactive		inactive	inactive	inactive	inactive					inactive		
COC(=O)CCCCC(CCSS/C(CCO)=C(\C)N(C=O)Cc1cnc(C)nc1N)SC(C)=O (stereo not drawn)	inactive	inactive	inactive	inactive	inactive	inactive	inactive	inactive	inactive	inactive	inactive	inactive								
CCCCN(CCN(CCCC)C(=O)N1CCOCC1)C(=O)N1CCOCC1	inactive	inactive			inactive			inactive	inactive	inactive	inactive		inactive					23.7 µM (active)		
CN=C(N)NC(=O)Nc1c(C)cccc1C	inactive	inactive			inactive	inactive		inactive	inactive	inactive		inactive	inactive					inactive		
C[C@@H]1CCC[C@H](C)N1CCCC(O)(c1ccccc1)c1ccccn1 (stereo partly drawn)	inactive	inactive	inactive	inactive	inactive	inactive	inactive	inactive	inactive	inactive	inactive	inactive	inactive							
CC(C)=CCC/C(C)=C/CC/C(C)=C/C(=O)OCC(=O)[C@@]1(O)CC[C@H]2[C@@H]3CCC4=CC(=O)C=C[C@]4(C)[C@H]3[C@@H](O)C[C@@]21C	21.1 µM (active)	inactive	inactive	inactive	13.3 µM (active)			inactive	inactive	inactive	inactive	inactive	inactive	23.3 µM (active)		18.5 µM (active)	inactive			20.8 µM (active)
CC(=O)Nc1ccn(C2COC(COC(=O)c3ccccc3)O2)c(=O)n1 (stereo not drawn)	2.37 µM (active)	inactive						inactive		inactive	inactive	inactive						inactive		
CC(CC(C#N)(c1ccccc1)C(C)C)N(C)C (stereo not drawn)	inactive	inactive	inactive	inactive		inactive	inactive	inactive	inactive	inactive	inactive	inactive	inactive							
Nc1ccc2c(c1)CN1C(=O)c3ccccc3C1=N2	0.651 µM (active)									inactive										
CC(CC1c2ccccc2CCc2ccccc21)CN(C)C (stereo not drawn)	inactive	inactive			inactive				inactive	inactive	inactive	inactive	inactive							
CCCCCCCCCCCC[N+](C)(C)Cc1ccccc1	inactive		15.4 µM (active)	6.68 µM (active)	inactive	4.37 µM (active)	1.74 µM (active)	9.44 µM (active)			18.8 µM (active)	21.1 µM (active)	2.11 µM (active)					4.73 µM (active)		
CCCCC/C=C\C/C=C\CCCCCCCC(=O)NC(C)c1ccccc1 (stereo not drawn)	inactive	inactive		inactive	inactive			inactive		inactive	inactive									
